Activity calls are given as the source filed them. Rule for the calls: active = hit-call score of the fitted dose curve at least 0.9, where 1 is the maximum; inactive = score below 0.9.
Experiment: APR_HepG2_MitoMass_72hr: Apredica 72-hour HepG2 Assay for Mitochondrial Mass (AID 2282924);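 note: MitoTracker Red CMXRos stain intensity per cell imaged as mitochondrial mass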
Conditions: high-content imaging, actives raise or lower the signal
Procedure: APR_HepG2_72hr is a cell-based, multiplexed-readout assay that uses HepG2, a human liver cell line, with measurements taken at 72 hours after chemical dosing in a 384-well plate.APR_HepG2_MitoMass_72hr is one of 10 assay component(s) measured or calculated from the APR_HepG2_72hr assay. It is designed to make measurements of cell phenotype, a form of morphology reporter, as detected with fluorescence intensity signals by HCS Fluorescent Imaging technology.Data from the assay component APR_HepG2_MitoMass_72hr was analyzed into 1 assay endpoint. This assay endpoint, APR_HepG2_MitoMass_72hr, was analyzed with bidirectional fitting relative to DMSO as the negative control and baseline of activity. Using a type of morphology reporter, gain or loss-of-signal activity can be used to understand changes in the signaling. Furthermore, this assay endpoint can be referred to as a primary readout, because this assay has produced multiple assay endpoints where this one serves a signaling function. To generalize the intended target to other relatable targets, this assay endpoint is annotated to the cell morphology intended target family, where the subfamily is organelle conformation.
Cells were treated with dimethyl sulfoxide (DMSO) as a solvent control at a final concentration of 0.5% v/v or with compounds in DMSO with a resulting final DMSO concentration of 0.5% v/v. Compound treatment was done at concentrations of 0.39, 0.78, 1.56, 3.12, 6.24, 12.5, 25, 50, 100, and 200 uM in duplicate on each plate. Cells were treated with compounds for 1, 24, or 72 hr. Carbonyl […] m-chloro-phenylhydrazone (CCCP) and taxol were used as positive controls for mitochondrial function and cytoskeletal stability, respectively; DMSO served as the negative control for this experiment. Cells were fixed by the direct addition of 50 uL formaldehyde in Hank's Balanced Salt Solution (HBSS) to a final concentration of 3.7%. After incubation in the fixation medium for 30 min at room temperature (293-298 K), cells were rinsed twice with HBSS and treated with cell permeabilization buffer (16 uL of 0.5% Triton X-100) for 10 min at room temperature (293-298 K) before labeling. For mitochondrial membrane potential and mitochondrial measurements, pre-fixed cells were incubated with 50 uL of MitoTracker Red CMXRos (Invitrogen) at a concentration of 250 nM for 30 min before fixation. In the remaining cases, post-fixed cells were labeled by incubation with a multiplexed mixture of primary antibodies in HBSS for 60 min at room temperature (293-298 K) to detect immunoreactivity of c-Jun (1:500), phospho-histone H3 (1:100), phospho-histone H2A.x (1:200), p53 (1:400), alpha-tubulin (1:200) and Hoechst 33342 (2 ug/mL). Cells were labeled for multiplexed imaging on two separate plates: a) Hoechst 33342, MitoTracker Red, phospho-histone H3, and alpha-tubulin, and b) Hoechst 33342, phospho-histone H2A.x, and c-Jun. A final rinse with HBSS (50 uL) was performed before analysis. The primary and secondary antibodies for the proteins were phospho-histone H3 (rabbit anti-phospho-histone H3 and FITC-donkey anti-rabbit IgG), phospho-histone H2A.x (mouse anti-phospho-histone H2A.x and FITC-donkey anti-mouse IgG), c-Jun (rabbit anti-phospho-c-Jun and Cy3-donkey anti-rabbit IgG), p53 (sheep anti-p53 and Cy5-donkey anti-sheep IgG), alpha-tubulin (mouse anti-alpha-tubulin and Cy5-donkey anti-mouse IgG). These antibodies are available as the CellCiphr HepG2 assay kit (Millipore).Digital images of each well were captured using a Cellomics ArrayScan VTI (Thermo Scientific Cellomics) (0.8 NA objective, 0.63x optical coupler, and XF-93 filter set) at 20x magnification. The images were acquired using the autofocus feature of the ArrayScan instrument, which entails the following steps. First, the camera focuses on channel 1 (Hoechst 33342), where nuclei are identified. Second, a Z offset of 1 um is used for capturing mitochondria (MitoTracker Red). […]
In the case of CC(C)(C)OOC(C)(C)CCC(C)(C)OOC(C)(C)C, the outcome is reported as “inactive”.
For O=C(Oc1ccc(Br)cc1)N1CCN2CCC1CC2, the outcome was “inactive”.
With O=C(N[C@H](c1ccccc1)[C@@H]1CN2CCC1CC2)c1c(Cl)ccc(C(F)(F)F)c1Cl the outcome was “inactive”.
With Cc1ccc(N=C=O)cc1N=C=O the outcome was “inactive”.
With Clc1ccc(C(c2ccc(Cl)cc2)C(Cl)Cl)cc1 the outcome was “inactive”.
For C[C@]12C=CC3=C4CCC(=O)C=C4CC[C@H]3[C@@H]1CC[C@@H]2O, the outcome was “inactive”.
With CCCCCCCCn1sccc1=O the AC50 was 3.51 µM (active).
In the case of CCN(CC)CCO, the outcome is reported as “inactive”.
For CC(C)(C)OOC(=O)c1ccccc1, the AC50 was 54 µM (active).
In the case of CC(C)(O)c1cnn2c(-c3ccc(F)c(-c4c(F)cccc4C#N)c3)cnc2n1, the AC50 is reported as 76.1 µM (active).
In the case of Oc1ccc2ccc3cccc4ccc1c2c34, the AC50 is reported as 46.4 µM (active).
With Cc1ccc(N)c(N)c1 the outcome was “inactive”.
With CCCCCCCCCCCCCN1CC(C)OC(C)C1 (stereo not given) the outcome was “inactive”.
With CCNS(=O)(=O)C(F)(F)C(F)(F)C(F)(F)C(F)(F)C(F)(F)C(F)(F)C(F)(F)C(F)(F)F the outcome was “inactive”.
With Clc1ccc(Cl)c(Cl)c1 the outcome was “inactive”.
For CN(C)c1ccc(C(=O)c2ccc(N(C)C)cc2)cc1, the AC50 was 0.855 µM (active).
With Nc1ccc(Cl)cc1N the outcome was “inactive”.
With CCOC(=O)[C@]1(c2ccccc2)Oc2ccccc2[C@@H]1N the outcome was “inactive”.
For N#CC(Br)(Br)C(N)=O, the outcome was “inactive”.
In the case of CC(C)(OOC(C)(C)c1ccccc1)c1ccccc1, the outcome is reported as “inactive”.
For Cc1cc(N=Nc2ccccc2C)ccc1N, the outcome was “inactive”.
In the case of Cc1cccc(N)c1N, the outcome is reported as “inactive”.
In the case of CN(C)c1ccccc1, the outcome is reported as “inactive”.
With N#CC(Br)Br the outcome was “inactive”.
In the case of Brc1ccc(Oc2ccccc2)cc1, the outcome is reported as “inactive”.
For CCCCOC(=O)c1ccccc1C(=O)OCc1ccccc1, the outcome was “inactive”.
For O=C1CCCO1, the outcome was “inactive”.
In the case of CC(O)CCO (stereo not given), the outcome is reported as “inactive”.
For Clc1ccc(C(c2ccc(Cl)cc2)C(Cl)(Cl)Cl)cc1, the outcome was “inactive”.
In the case of CN(C)C(=O)Nc1ccc(Cl)cc1, the outcome is reported as “inactive”.
With CNC(=O)Oc1cccc2c1OC(C)(C)C2 the outcome was “inactive”.
For Nc1ccc(Cc2ccc(N)cc2)cc1, the outcome was “inactive”.
For CC(C)(C)C(O)(CCc1ccc(Cl)cc1)Cn1cncn1 (stereo not given), the AC50 was 105 µM (active).
In the case of CO[C@@H]1[C@H](OC(=O)NC(=O)CCl)CC[C@]2(CO2)[C@H]1[C@@]1(C)O[C@@H]1CC=C(C)C, the outcome is reported as “inactive”.
In the case of Cc1ccc([N+](=O)[O-])cc1, the outcome is reported as “inactive”.
In the case of c1ccc(NNc2ccccc2)cc1, the AC50 is reported as 150 µM (active).
In the case of ClC1=C(Cl)[C@]2(Cl)[C@H]3[C@H]([C@@H]4C=C[C@H]3C4)[C@@]1(Cl)C2(Cl)Cl, the outcome is reported as “inactive”.
In the case of ClC1=C(Cl)C2(Cl)C3C(Cl)C=CC3C1(Cl)C2(Cl)Cl (stereo not given), the AC50 is reported as 88.9 µM (active).
In the case of CCC12COCN1COC2, the outcome is reported as “inactive”.
For Nc1ccc(Oc2ccc(N)cc2)cc1, the outcome was “inactive”.

Source: PubChem BioAssay (EPA / NIEHS)
